Results reported in the supplement of paper PMC7830784.
Counter-ions that a name gives are not always drawn.

Test system: Brugia pahangi adult female
Assay: IC50 motility inhibition on day 3
Details: 3 days
Description: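 Single adult female Brugia pahangi worms in 24-well plates (RPMI-1640, 5% FBS, 37 °C) were treated with 10 µM of each compound from a 2121-drug library (4 replicates; 1% DMSO vehicle and 10 µM auranofin controls). Motility was recorded with WormAssay dark-field imaging, and % inhibition of motility on day 3 is relative to vehicle. IC50 values for selected hits come from a 6-point dilution series (30 to 0.1 µM) fitted in GraphPad Prism.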

Row | Structure (SMILES) | IC50 motility inhibition on day 3 [µM]
1 | Oc1c(I)cc(Cl)c2cccnc12 [clioquinol] | 2.61
2 | CCCCC(CC)COC(=O)CC(C(=O)OCC(CC)CCCC)S(=O)(=O)O (stereo not given) [docusate sodium] | 0.294
3 | C=C(CC)C(=O)c1ccc(OCC(=O)O)c(Cl)c1Cl [ethacrynic acid] | 2.6
4 | CC1=CC(=O)c2ccccc2C1=O [menadione] | 4.23
5 | Cc1cc(CC(C)CC(C)(C)C)n(O)c(=O)c1 (stereo not given) [piroctone olamine] | 0.883
6 | O=C(Nc1ncc([N+](=O)[O-])s1)c1ccccc1O [Tizoxanide] | 3.4
7 | CCCCCCCCCc1ccc(OCCOCCOCCOCCOCCOCCOCCOCCOCCO)cc1 [nonoxynol-9] | 3.24
8 | Clc1ccc(Cn2c(CN3CCCC3)nc3ccccc32)cc1 [clemizole hydrochloride] | 6.51
9 | Cc1cc2nc3c(=O)[nH]c(=O)nc-3n(C[C@H](O)[C@H](O)[C@H](O)CO)c2cc1C [riboflavin] | 16
10 | C1CCC(C(CC2CCCCN2)C2CCCCC2)CC1 (stereo not given) [perhexiline maleate] | 7.46
11 | C[n+]1cc2c3c(ccc2c2ccc4cc5c(cc4c21)OCO5)OCO3 [Sanguinarine chloride] | 6.08
12 | Cc1cc(/C=C/c2ccc3cc(N(C)C)ccc3[n+]2C)c(C)n1-c1ccccc1 [pyrvinium pamoate] | < 0.1
13 | CC[n+]1c(-c2ccccc2)c2cc(N)ccc2c2ccc(N)cc21 [homidium bromide] | 5.43
14 | Cc1cc(C(C)(C)CC(C)(C)C)ccc1OCCOCC[N+](C)(C)Cc1ccccc1 [methylbenzethonium chloride] | 3.46
15 | C[n+]1c2cc(N)ccc2cc2ccc(N)cc21 [acriflavinium hydrochloride] | 4.62
16 | CCCCCCCCCCCCC[N+](C)(C)Cc1ccccc1 [benzalkonium chloride] | 1.9
17 | Clc1ccc(COC(Cn2ccnc2)c2ccc(Cl)cc2Cl)cc1 (stereo not given) [econazole nitrate] | 3.97
18 | Oc1ccc2ccccc2c1 [beta-naphthol] | 8.31
19 | CC(C)(C)CC(C)(C)c1ccc(OCCOCC[N+](C)(C)Cc2ccccc2)cc1 [benzethonium chloride] | 1.4
20 | Clc1ccc(C(Cn2ccnc2)OCc2ccsc2Cl)c(Cl)c1 (stereo not given) [tioconazole] | 3.18

Row | Structure (SMILES) | IC50 motility inhibition on day 3 [µM]
21 | COC(=O)C1=C(C)NC(C)=C(C(=O)OCC(C)C)C1c1ccccc1[N+](=O)[O-] (stereo not given) [nisoldipine] | 9.81
22 | CN(C)c1ccc2nc3ccc(=[N+](C)C)cc-3sc2c1 [methylene blue] | 1.06
23 | O=C1c2cccc(O)c2C(=O)c2c(O)cccc21 [dantron] | 18.3
24 | CN(C)c1ccc(C(=C2C=CC(=[N+](C)C)C=C2)c2ccc(N(C)C)cc2)cc1 [gentian violet] | 0.3
25 | CC(=O)Oc1ccccc1C(=O)Nc1ncc([N+](=O)[O-])s1 [nitazoxanide] | 5.78
26 | CC(C)/N=c1\cc2n(-c3ccc(Cl)cc3)c3ccccc3nc-2cc1Nc1ccc(Cl)cc1 [clofazimine] | > 30
27 | O=C(CCN1CCC(c2ccccc2)C1)c1ccc2c(c1)OCCO2 (stereo not given) [Proroxan] | 8.53
28 | N=C(NCCCCCCNC(=N)NC(=N)Nc1ccc(Cl)cc1)NC(=N)Nc1ccc(Cl)cc1 [chlorhexidine] | 9.13
29 | CCCCCCCCNC(C)C(O)c1ccc(SC(C)C)cc1 (stereo not given) [suloctidil] | 3.66
30 | COc1cc(NC(C)CCCN)c2ncccc2c1 (stereo not given) [primaquine diphosphate] | 5.06
31 | Oc1c(Cl)cc(Cl)c(Cl)c1Cc1c(O)c(Cl)cc(Cl)c1Cl [hexachlorophene] | 1.7
32 | COc1cc(C)c2c(Oc3cccc(C(F)(F)F)c3)c(OC)cc(NC(C)CCCN)c2n1 (stereo not given) [Tafenoquine Succinate] | 14.1
33 | O=C(Nc1ccc([N+](=O)[O-])cc1Cl)c1ccccc1O | 2.6
34 | O=C1C(O)=C([C@H]2CC[C@H](c3ccc(Cl)cc3)CC2)C(=O)c2ccccc21 [atovaquone] | 4.16
35 | O=C(Nc1ccc([N+](=O)[O-])cc1Cl)c1cc(Cl)ccc1O [niclosamide] | 1.17
36 | O=C1CN(/N=C/c2ccc([N+](=O)[O-])o2)C(=O)N1 [nitrofurantoin] | 11.6
37 | COC(=O)C1=C(C)NC(C)=C(C(=O)OC(C)C)C1c1cccc2nonc12 (stereo not given) [isradipine] | 2.75
38 | Oc1c(Cl)cc(Cl)cc1Sc1cc(Cl)cc(Cl)c1O [bithionol] | 6.1
39 | CSc1ccc2c(c1)N(CCC1CCCCN1C)c1ccccc1S2 (stereo not given) [Thioridazine hydrochloride] | 8.08
40 | CC(=O)OC[C@H]1O[C@@H]([S-])[C@H](OC(C)=O)[C@@H](OC(C)=O)[C@@H]1OC(C)=O.CCP(CC)CC.[Au+] [Auranofin] | 0.7
